Most compounds without a hit are left out; they make up all but 32% or so of the library.
PostGolgi ctrl: growth inhibition of yeast control strain, primary screen, counter-screen for post-Golgi transport modulator project; efflux-deficient yeast background strain, growth absorbance A615, 16 h; inhibition, % at 10 µM; 98,000 tested, 5% active; AID 738, 2007
CYP2C19 activ: human CYP2C19 activators, primary screen, biochemical, luminescence. Cytochrome P450 2C19 (Homo sapiens), P33261. recombinant CYP2C19, luciferin-H EGE luminescence; active compounds read high; 0 = fully inhibited enzyme, 1 = untreated enzyme. activation factor at 5 µM. 96,000 tested, under 10 active. AID 1025, 2008;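 active = activation factor of at least 2 at 5 µM in the primary screen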;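 also: 0 = wells with 2.5 mM tranylcypromine and 1 = vehicle-only wells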
CYP2C9 activ: human CYP2C9 activators, primary screen, biochemical, luminescence. Cytochrome P450 2C9 (Homo sapiens), P11712. recombinant CYP2C9, luciferin-H conversion; active compounds read high; factor 1 = untreated enzyme, 0 = blocked. activation factor at 5 µM. 96,000 tested, 1.4% active. AID 1024, 2008;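 active = activation factor of 2 or more for CYP2C9 at a 5 µM dose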;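 also: 0 = sulfaphenazole-blocked wells and 1 = vehicle-only wells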
Target sequence (P11712 whole entry, looked up): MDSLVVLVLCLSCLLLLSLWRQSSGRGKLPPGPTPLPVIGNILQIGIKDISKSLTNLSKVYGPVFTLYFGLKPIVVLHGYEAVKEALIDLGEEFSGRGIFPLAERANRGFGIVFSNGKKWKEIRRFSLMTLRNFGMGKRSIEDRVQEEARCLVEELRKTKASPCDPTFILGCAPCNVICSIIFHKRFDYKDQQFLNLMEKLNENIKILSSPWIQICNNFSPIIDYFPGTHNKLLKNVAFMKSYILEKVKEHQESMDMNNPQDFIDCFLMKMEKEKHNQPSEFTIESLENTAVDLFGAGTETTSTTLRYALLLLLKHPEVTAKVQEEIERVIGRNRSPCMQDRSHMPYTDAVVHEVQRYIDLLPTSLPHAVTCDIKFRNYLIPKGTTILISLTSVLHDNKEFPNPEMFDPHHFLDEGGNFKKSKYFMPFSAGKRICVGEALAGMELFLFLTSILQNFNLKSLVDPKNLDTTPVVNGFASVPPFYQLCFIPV
PostGolgi yeast: phenotypic screen on post-Golgi transport, primary screen; post-Golgi transport phenotypic cell assay; inhibition, % at 10 µM; 98,000 tested, 0.9% active; AID 739, 2007;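 also: yeast cells grown in 1536-well plates; yeast grown about 18 h at 30C before absorbance read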
CYP2C19 inhib: blockers of cytochrome P450 2C19 activity – biochemical, luminescence, ADME assay, primary screen; P33261; CYP2C19 Supersomes, luciferin-H EGE luminescence, 30 min; inhibition, % at 5 µM; 96,000 tested, 21% active; AID 778, 2007;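 active = CYP2C19 inhibition above a set limit at 5 µM in the primary screen, cut at about 50% in these data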;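 also: plate controls were negative control wells for no effect and 2.5 mM tranylcypromine positive control for full effect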
CYP2C9 inhib: blockers of cytochrome P450 2C9 activity – biochemical, luminescence, ADME assay, primary screen | inhibition, % at 5 µM | 96,000 tested, 20% active | P11712 | CYP2C9 Supersomes, luciferin-H conversion;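 active = blocking of liver enzyme CYP2C9 beyond about 50% at 5 µM, limit read from the data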
* marks the source's active call; other numbers are inactive results; · = no result shown. Rule as the data show it, unless noted: active = inhibition above about 30%; inactive = the rest.

SMILES | PostGolgi ctrl | CYP2C19 activ | CYP2C9 activ | PostGolgi yeast | CYP2C19 inhib | CYP2C9 inhib
O=C(CN(C1CCCCC1)S(=O)(=O)c1ccc(Cl)cc1)NCc1cccnc1 | 6 | 0 | 0.1 | 9 | 100* | 92*
CCOC(=O)c1cccc(NC(=O)CSc2nnc(-c3ccncc3)n2CCCOC)c1 | 0 | 0.5 | 0.4 | 15 | 50* | 64*
COc1ccc(-c2cc(NCCc3ccncc3)n3ncnc3n2)cc1 | 2 | 0.5 | 0.3 | 2 | 49 | 70*
CN(c1ccc(C(=O)N2CCN(c3ccc(F)cc3)CC2)cc1)S(C)(=O)=O | 6 | 0.9 | 0.5 | 0 | 10 | 46
C=CCc1cccc2cc(C(=O)NC3=C(C#N)CCC3)c(=O)oc12 | 14 | 0.9 | 1.2 | 3 | 13 | -18
CS(=O)(=O)N1CCN(c2nnc(-c3ccccc3)c3ccccc23)CC1 | 10 | 0.7 | 0.9 | 0 | 32 | 14
Cc1cc(C)nc(SCCC(=O)Nc2ccccc2C)n1 | 2 | 0.8 | 1.7 | -4 | 22 | -67
O=C(CN(Cc1cccs1)C(=O)CNS(=O)(=O)c1ccc(Cl)cc1)NCc1ccco1 | 27 | 0.6 | 0.7 | 21 | 38 | 28
CCC(Sc1nnnn1-c1ccccc1)C(=O)NC(C)c1ccccc1 (stereo not given) | 13 | 0.3 | 0.6 | 2 | 74* | 44
CC(C)c1ccc(NC(=O)C(c2ccc3c(c2)OCO3)N2CCC3(CC2)OCCO3)cc1 (stereo not given) | 11 | 0.9 | 0.9 | -2 | 6 | 8
CCn1cc(C(=O)OCc2ccccc2)c(=O)c2ccc(C)nc21 | 14 | 0.9 | 1.1 | 9 | 10 | -5
COCc1cc(C)c2c(N)c(C#N)sc2n1 | 11 | 0.7 | 1.4 | -9 | 29 | -36
CCOC(=O)c1cc2c(C(F)(F)F)cc(-c3cccnc3)nc2o1 | 5 | 0.9 | 0.8 | 12 | 12 | 17
Brc1cc2[nH]cnc2c2ccccc12 | 15 | 0.5 | 1.2 | 1 | 50* | -21
COc1ccc(CCNC(=O)C2CCN(S(=O)(=O)c3cccc4nonc34)CC2)cc1OC | -3 | 0.7 | 0.8 | 0 | 27 | 18
O=C(OCc1cc2ccccc2[nH]c1=O)c1ccccn1 | -3 | 0.9 | 1 | -4 | 12 | -3
CCCCCCCCn1c(=O)c(C(=O)OCC)c(O)c2ccccc21 | 7 | 0.6 | 0.2 | 0 | 42 | 78*
CC(=O)N1CCc2cc(C(=O)CN3CCN(C(=O)c4ccco4)CC3)ccc21 | 0 | 0.8 | 0.6 | -2 | 23 | 43
Cc1ccc(OCC(=O)Nc2ccc(N(C)C)cc2)cc1 | -2 | 0.1 | 0.9 | 6 | 87* | 12
N#Cc1ccccc1NC(=O)CC1CCCCC1 | 9 | 0.4 | 1 | 2 | 58* | 0
COc1ccc(-c2cc(C(=O)Oc3ccc([N+](=O)[O-])cc3)c3ccccc3n2)cc1 | 14 | 1.1 | 0.8 | 30 | -12 | 17
CCOc1ccc(C2CC(c3ccccc3C)n3ncnc3N2)cc1 (stereo not given) | 9 | 0.4 | 1 | 12 | 64* | 3
CCC(C)(C)NC(=O)CN(C(=O)CCC(=O)Nc1cc(C)ccn1)c1ccc2c(c1)OCO2 | 1 | 0.4 | 0.5 | 12 | 58* | 50*
CCc1c(C(C)S(=O)(=O)c2ccc(C)cc2)[nH]c(=O)n1-c1ccc(C)cc1 (stereo not given) | 9 | 0.4 | 0.8 | -2 | 59* | 19
O=C(COc1c(F)c(F)cc(F)c1F)NC(=O)NC1CCCC1 | 5 | 0.7 | 0.9 | 5 | 27 | 12
SMILES | PostGolgi ctrl | CYP2C19 activ | CYP2C9 activ | PostGolgi yeast | CYP2C19 inhib | CYP2C9 inhib
CCOC(=O)c1[nH]c(C)c(C(=O)C(C)C)c1C | 2 | 0.5 | 0.9 | -4 | 51* | 14
CC(N)C12CC3CC(C1)CC(C(C)N)(C3)C2 (stereo not given) | -2 | 1.2 | 1.2 | -5 | -23 | -20
COc1cc(CNn2cn[nH]c2=S)cc(Cl)c1OCc1ccccc1 | 7 | 0.2 | 0.8 | 20 | 82* | 23
CCC(=O)N1CCc2cc(S(=O)(=O)CCC(=O)NCc3cccs3)ccc21 | -2 | 1 | 1 | -3 | 2 | 4
COc1cc(NC(=O)c2cccs2)ccc1NC(=O)c1ccco1 | -3 | 0.8 | 0.3 | -18 | 25 | 74*
O=C(CSc1nc2c(c(=O)n1-c1ccc(Br)cc1)SCC2)Nc1nccs1 | 6 | 0.4 | 0.7 | -22 | 61* | 27
Cc1nc(SCC(=O)Nc2ccc(F)cc2)c2oc3ccccc3c2n1 | 0 | 0.6 | 0.2 | 0 | 40 | 84*
Cc1ncc2c(c1OC(=O)c1ccccc1)COC(C)(C)OC2 | -1 | 0 | 0.2 | 14 | 100* | 78*
COc1cc(C(=O)NCCCNc2nc3cc(C)cc(C)c3cc2C#N)cc(OC)c1OC | 1 | 0.4 | 0.5 | 7 | 57* | 50
O=C(O)/C=C\C(=O)Nc1ccccc1C#Cc1ccccc1 | 1 | 1 | 0.4 | 0 | 3 | 62*
COc1cc2c(cc1NC(=O)/C=C/c1ccccc1)oc1ccccc12 | 12 | 0.8 | 0.2 | 0 | 15 | 78*
COc1cc(OC)cc(C(=O)N2CCN(C3CCN(Cc4ccccc4)CC3)CC2)c1 | 21 | 1 | 1.3 | 0 | -4 | -32
O=C(NC1CCCCC1)c1noc2c1CCCCC2 | 23 | 0.1 | 0.8 | -3 | 94* | 20
Cc1ccc2c(c1)NCCO2 | 8 | 0.8 | 1.1 | -9 | 16 | -8
Cn1c(=O)[nH]c(=O)c2c1nc(NCc1ccccc1)n2CC(O)c1ccccc1 (stereo not given) | -2 | 0.8 | 0.8 | -17 | 17 | 18
Cc1cc(C(=O)OC2CCOC2=O)c2ccccc2n1 (stereo not given) | 8 | 0.9 | 1 | -6 | 8 | 4
O=C(CSCc1ccc(F)cc1)Nc1ccccc1 | 6 | 0.1 | 1.6 | -3 | 94* | -56
Cc1cc2c(c(Sc3ccccc3)n1)C(=O)OC2 | -1 | 0.5 | 0.7 | 0 | 50* | 27
O=C(NCc1ccccn1)Nc1cccc(Cl)c1 | -6 | 0.6 | 0.9 | -1 | 42 | 6
CC12CN3CC(C)(CN(C1)C3c1ccc(Br)cc1)C2 (stereo not given) | 1 | 1 | 1 | 5 | 3 | 1
O=C(CS(=O)(=O)Cc1ccccc1)N1CCN(Cc2ccc3c(c2)OCO3)CC1 | -1 | 0.8 | 0.8 | -4 | 22 | 23
COc1ccc(NC(=O)CSc2nc3c(c(=O)n2-c2ccc(F)cc2)SCC3)cc1 | 9 | 0.6 | 0.4 | -8 | 41 | 62*

Compound activity as filed in PubChem BioAssay.
